Here are results for six compounds from PubChem BioAssay (NCATS).

The target in assay [1] is Lysosomal acid glucosylceramidase (Homo sapiens) (UniProt P04062). Briefly: Glucocerebrosidase-p2 (AID 348; in the data active = potency below about 10 µM; also: potency is read from the fitted curve at half-maximal effect). Particulars: purified GBA, blue fluorogenic substrate, 40 min. The method in brief: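 Compounds titrated from 0.6 nM upwards against 0.2 nM enzyme in pH 5.9 citric acid/KH2PO4, taurocholate, tween-20; blue fluorogenic substrate 80 uM, 40 min room temperature, stopped and read Ex 365/Em 440 for AC50.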
Chain of Lysosomal acid glucosylceramidase (Homo sapiens) (P04062 whole entry, looked up): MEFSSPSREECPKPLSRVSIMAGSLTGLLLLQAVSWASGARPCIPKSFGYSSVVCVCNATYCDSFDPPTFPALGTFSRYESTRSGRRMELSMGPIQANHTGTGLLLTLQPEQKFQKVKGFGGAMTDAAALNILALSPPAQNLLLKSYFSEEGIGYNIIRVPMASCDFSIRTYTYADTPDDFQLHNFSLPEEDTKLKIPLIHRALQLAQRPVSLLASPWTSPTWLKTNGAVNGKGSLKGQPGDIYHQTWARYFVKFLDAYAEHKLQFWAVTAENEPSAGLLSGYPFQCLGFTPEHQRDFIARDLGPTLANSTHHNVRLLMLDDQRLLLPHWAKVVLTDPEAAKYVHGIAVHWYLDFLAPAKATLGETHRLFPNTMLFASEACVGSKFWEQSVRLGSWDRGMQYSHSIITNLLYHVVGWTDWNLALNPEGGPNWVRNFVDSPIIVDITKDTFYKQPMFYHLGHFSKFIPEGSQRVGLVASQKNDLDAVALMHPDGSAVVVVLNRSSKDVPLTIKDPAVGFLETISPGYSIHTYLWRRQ

Assay [2] is described as follows: AP1 Signaling Pathway (AID 357; active = well fitted curve in either direction with a large enough effect, not every such curve was filed as active;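 also: ME-180 reporter cells stimulated with EGF at its EC50 level; % is scaled to controls: 0 for no effect and ±100 for the full control effect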). To be noted: ME-180 AP-1-bla reporter, EGF-induced, beta-lactamase ratio, 5 h; at 7.69 µM (top of the series) unless noted. The method in brief: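 First, ME-180 AP-1-bla cells were cultured overnight at 37 °C in low-serum Opti-MEM. Next, titrated compounds with EC50 EGF were incubated 5 hours. Finally, CCF4 was added for 2.5 hours and the 460/530 nm ratio recorded.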

In assay [3] the target is Cytochrome P450 1A2 (Homo sapiens) (UniProt P05177). As to the kind of experiment: p450-cyp1a2 (AID 410; calls by dose curve; also: potency is read from the fitted curve at half-maximal effect). Particulars: recombinant CYP1A2, luciferin-ME demethylation, luminescence; series mostly up to 57 µM. A digest of the protocol: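 Luminescent readout of luciferin formed from Luciferin-ME by human CYP1A2; data normalized against complete inhibition by 57 uM furafylline. Enzyme 20nM, substrate 100uM at Km, 100mM KPO4 buffer, 60 min reaction at room temperature.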
Chain of Cytochrome P450 1A2 (Homo sapiens) (P05177 whole entry, looked up): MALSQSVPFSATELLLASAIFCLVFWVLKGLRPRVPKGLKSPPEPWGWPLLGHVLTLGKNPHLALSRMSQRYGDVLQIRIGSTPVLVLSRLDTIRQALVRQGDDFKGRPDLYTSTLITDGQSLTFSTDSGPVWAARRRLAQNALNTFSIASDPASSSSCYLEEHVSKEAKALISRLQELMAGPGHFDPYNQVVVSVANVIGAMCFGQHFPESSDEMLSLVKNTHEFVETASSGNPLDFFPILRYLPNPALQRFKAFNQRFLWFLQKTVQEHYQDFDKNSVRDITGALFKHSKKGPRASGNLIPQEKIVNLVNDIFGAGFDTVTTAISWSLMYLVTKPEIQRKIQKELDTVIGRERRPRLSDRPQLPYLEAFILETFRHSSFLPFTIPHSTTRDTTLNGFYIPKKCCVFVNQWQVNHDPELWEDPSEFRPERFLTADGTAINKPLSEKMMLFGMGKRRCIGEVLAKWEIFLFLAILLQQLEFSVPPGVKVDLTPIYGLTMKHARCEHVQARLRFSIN

Assay [4] can be described thus: NFAT Signaling Pathway (AID 444; active = well fitted curve in either direction with a large enough effect, not every such curve was filed as active;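 also: carbachol stimulus at about its EC50 of 1 µM final; % is scaled to controls: 0 for no effect and ±100 for the full control effect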). Particulars: Jurkat NFAT-bla M1, carbachol, beta-lactamase ratio, 5 h; at 7.69 µM (top of the series) unless noted. A digest of the protocol:
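Jurkat cells carrying an NFAT-driven β-lactamase reporter and co-transfected muscarinic M1 receptor were treated with compound plus carbachol (1 uM final, an EC50 level) for 5 h at 37 °C. CCF4 loading followed for 1 h at RT; 460/530 nm ratio gave %activity.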

The nature of assay [5]: Stat Signaling Pathway (AID 446; active = well fitted curve in either direction with a large enough effect, not every such curve was filed as active;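 also: ME-180 cervical cancer cells given 40 pM IL-6 alongside compound; SIE-controlled beta-lactamase reporter measured as 460/530 nm FRET emission ratio; % is scaled to controls: 0 for no effect and ±100 for the full control effect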). Particulars: ME-180 SIE beta-lactamase reporter, IL-6 stimulated, 5 h; at 7.69 µM (top of the series) unless noted. The method in brief:
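Screening format detects activators and inhibitors alike: ME-180 SIE-bla cells stimulated at 40 pM IL-6 for 5 hrs with compound, then dual-emission beta-lactamase read at 405 nm excitation.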

Assay [6] concerns the target Glucocorticoid receptor (Homo sapiens) (UniProt P04150). As to the kind of experiment: GR-GFP Redistribution (AID 450;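 active = compounds whose dose series gives a full or clear partial fitted curve of increased nuclear translocation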; also: potency is read from the fitted curve at half-maximal effect). Particulars: U2OS GR-GFP nuclear translocation, laser cytometry, 2 h.
Assay [7] shares this target. Briefly: GR-EFC Redistribution (AID 451; calls by dose curve; also: potency is read from the fitted curve at half-maximal effect). Particulars: CHO-K1 GR-EFC translocation, beta-gal luminescence, 2 h. The method in brief: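 CHO-K1 cells stably expressing nuclear-localized β-gal enzyme acceptor and GR fused C-terminally to the enzyme donor fragment; ligand-driven nuclear translocation restores β-gal by complementation. Compounds titrated up to 46 uM final, 2 h at 37 °C; luminescence read.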

Assay [8] concerns the target Mitogen-activated protein kinase 10 (Mus musculus) (UniProt Q61831). Briefly: JNK3 AlphaScreen Assay (AID 530; active = well fitted curve in either direction with a large enough effect, not every such curve was filed as active;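 also: kinase came from lysate of stimulated human HepG2 cells; signal reports phosphorylation of biotinylated GST-cJun 1-79 at Ser73 with 10 µM ATP; % is scaled to controls: 0 for no effect and ±100 for the full control effect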). To be noted: JNK3 lysate, c-Jun phosphorylation; series mostly up to 57.1 µM. A digest of the protocol: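 Inhibitors reduce antibody binding to phosphorylated biotin-cJun, lowering AlphaScreen luminescence. Lysates from HepG2 cells pre-activated by IL-1beta plus TNF-alpha supplied JNK3; compounds were titrated.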

The target in assay [9] is 3',5'-cyclic-AMP phosphodiesterase 4B (Homo sapiens) (UniProt Q07343). As to the kind of experiment: qHTS Assay for Inhibitors of PDE-IV (AID 607; active = well fitted activation curve with a large enough effect in the main read-out, with a control signal flat, not every such curve was filed as active; also: % of control where 0% means no effect). Particulars: HEK293 ACTOne CNG channel cells, membrane potential fluorescence; series mostly up to 22.9 µM. The method in brief:
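The readout is membrane depolarisation from a cAMP-sensing CNG channel, detected with a potential dye at ex 535/em 590. Cells were HEK293-derived (endogenous PDE-IV) at 1000 cells/well, titrated up to 22.9 uM final.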
On the technique in general: Quantitative high-throughput screening tests each substance at several concentrations.

Assay [10] in a line: Confirmation and Secondary Assay for Modulators of Hemoglobin Beta Chain Splicing at IVS2 654 locus (AID 910).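 Also: per-well total GFP intensity by laser scanning cytometry after 2-day treatment; % of control where 0% means no effect.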 To be noted: HeLa EGFP-654 splicing reporter, GFP fluorescence, 48 h; series mostly up to 38.3 µM. A digest of the protocol: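 HeLa cells stably carrying EGFP interrupted by mutant beta-globin IVS2-654 intron (CMV-driven) were treated with compound for 2 days at 37C; corrected splicing was scored as total peak GFP intensity per well (488 nm excitation, 500-520 nm emission).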

Assay [11] is described as follows: Confirmation and Secondary Assay for Modulators of Hemoglobin Beta Chain Splicing at IVS2 705 locus (AID 930).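 Also: HeLa cells stably expressing the EGFP-705 splicing reporter; GFP fluorescence per well restored by corrected splicing of the IVS2-705 intron in EGFP; % of control where 0% means no effect.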 Particulars: HeLa EGFP-705 splicing reporter, GFP fluorescence, 48 h; series mostly up to 38.3 µM. A digest of the protocol: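 Stable HeLa line with EGFP disrupted by mutant beta-globin intron 2 (705). Overnight attachment, then 2 days of compound at 37C, 5% CO2. Signal: peak GFP intensity summed over objects 5-250 µm.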

A short description of assay [12]: qHTS Assay for Lipid Storage Modulators (AID 1519; calls by dose curve). To be noted: Drosophila S3 cells, BODIPY lipid droplet/cell ratio, laser cytometry, cells loaded with oleic acid; for activity change, negative = inhibition: at 57.5 µM (top of the series). A digest of the protocol: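 Cells seeded at 5,000 per well were treated with compounds over a concentration series and loaded with oleic acid (400 uM, as added). Lipid droplet fluorescence (488 nm excitation, 500-530 nm channel) was read by laser-scanning cytometry and normalized to 20 uM Triacsin C.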

Assay [13] addresses Ubiquitin carboxyl-terminal hydrolase 1 (Homo sapiens) (UniProt O94782). As to the kind of experiment: Inhibitors of USP1/UAF1: Pilot qHTS (AID 504865).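 Also: rhodamine fluorescence freed from ubiquitin-rhodamine substrate followed over time; top concentration of the series differs between compounds; % is scaled to controls: 0 for no effect and ±100 for the full control effect; nearly all actives have a fitted effect of over 35% in size.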 Particulars: purified USP1/UAF1, Ub-rhodamine cleavage fluorescence; series mostly up to 54.9 µM. A digest of the protocol: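 Deubiquitinase activity followed as kinetic rhodamine fluorescence release from 150 nM Ub-Rho. 1 nM USP1/UAF1 with compound, after 15 min room-temperature preincubation, in HEPES pH 7.8 buffer containing TCEP, EDTA, BSA and Tween-20.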

The nature of assay [14]: Primary qHTS for small molecule stabilizers of the endoplasmic reticulum resident proteome: Secreted ER Calcium Modulated Protein (SERCaMP) assay (AID 1508630). Also: % is scaled to controls: 0 for no effect and ±100 for the full control effect. To be noted: SH-SY5Y GLuc-SERCaMP (Gaussia luciferase released on ER calcium loss) secretion, thapsigargin, luminescence; series mostly up to 38.4 µM. A digest of the protocol: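 GLuc-SERCaMP-expressing SH-SY5Y cells, pretreated 16 h with compound, are challenged with thapsigargin to empty ER calcium stores; after 4 h, coelenterazine is added directly to the medium and luminescence is imaged.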

Assay [15] deals with Cytochrome P450 3A4 (Homo sapiens) (UniProt P08684). As to the kind of experiment: qHTS Assay for Activators of Cytochrome P450 3A4 (AID 885). Also: nearly all actives have a fitted effect of over 65% in size. To be noted: recombinant CYP3A4, Luciferin-PPXE luminescence, 60 min; series mostly up to 57.1 µM. A digest of the protocol:
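Steps: enzyme/substrate mix dispensed; compound added, 10 min RT; NADPH regeneration solution added, 60 min RT; luciferin detection buffer stops reaction; 20 min later luminescence measured.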

For assay [16], the target named is Cytochrome P450 2C19 (Homo sapiens) (UniProt P33261). Briefly: qHTS Assay for Inhibitors and Substrates of Cytochrome P450 2C19 (AID 899). Also: potency is read from the fitted curve at half-maximal effect; nearly all actives have a fitted effect of over 60% in size. To be noted: recombinant CYP2C19, luciferin-H EGE luminescence; series mostly up to 57.1 µM. The method in brief: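 Human CYP2C19 (5nM) with Luciferin-H EGE at 10uM (its KM) in 50mM KPO4 was preincubated with compound for 10 min at 37C. NADPH regeneration started a 60 min 37C reaction. Luciferin was read by luminescence, normalized to 57uM ketoconazole.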
Chain of Cytochrome P450 2C19 (Homo sapiens) (P33261 whole entry, looked up): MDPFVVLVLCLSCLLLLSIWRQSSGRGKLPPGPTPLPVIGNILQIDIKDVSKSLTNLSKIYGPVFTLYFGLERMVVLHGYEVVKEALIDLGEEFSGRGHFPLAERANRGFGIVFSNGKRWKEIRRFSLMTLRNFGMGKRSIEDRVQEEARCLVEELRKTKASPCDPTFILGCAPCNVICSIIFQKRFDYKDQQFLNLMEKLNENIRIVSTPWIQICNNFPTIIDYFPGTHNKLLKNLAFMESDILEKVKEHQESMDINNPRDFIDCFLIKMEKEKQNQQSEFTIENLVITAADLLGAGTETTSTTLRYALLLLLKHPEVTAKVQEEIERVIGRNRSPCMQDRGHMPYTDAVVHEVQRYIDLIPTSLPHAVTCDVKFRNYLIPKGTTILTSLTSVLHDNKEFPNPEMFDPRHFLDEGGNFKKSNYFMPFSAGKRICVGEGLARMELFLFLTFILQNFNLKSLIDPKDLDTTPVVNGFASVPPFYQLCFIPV

Assay [17] is described as follows: qHTS Assay for Identification of Small Molecule Agonists for Hypoxia Response Element Signaling Pathway (AID 914; active = well fitted activation curve with a large enough effect in the signal ratio, with a control signal flat, not every such curve was filed as active; the % refers to the signal ratio; also: % of control where 0% means no effect). Particulars: ME-180 (cervical carcinoma) HRE-bla reporter, beta-lactamase ratio, CoCl2, 17 h; activation: stronger effect = higher value. The method in brief:
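Reporter activity (beta-lactamase, CCF4 460nm/530nm ratio) in HRE-bla ME-180 cells is recorded after 17 h compound exposure with EC50 CoCl2 at 37 degrees Celsius. AC50 values come from titration data.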

The target in assay [18] is Cytochrome P450 3A4 (Homo sapiens) (UniProt P08684). As to the kind of experiment: qHTS Assay for Inhibitors and Substrates of Cytochrome P450 3A4 (AID 884). Also: % is scaled to controls: 0 for no effect and ±100 for the full control effect; nearly all actives have a fitted effect of over 50% in size. Particulars: recombinant CYP3A4, Luciferin-PPXE luminescence; series mostly up to 57.1 µM. The method in brief:
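20 nM human CYP3A4 with 25 uM Luciferin-PPXE (at KM) in 200 mM KPO4, preincubated 10 min with compound; NADPH regeneration started a 60 min RT reaction. Luciferin detected by luminescence, normalized to 57 uM ketoconazole as full inhibition.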

Where [19] appears, read: measured here: cell count channel max response.
[20] abbreviates: measured here: lipid channel max response.

Records with an inconclusive call do not appear. Calls of active or inactive are those of the source. Unless noted, calls follow the shape of the dose curve; as a rule, active = well fitted curve in the direction sought with a large enough effect; inconclusive = small, poorly fitted or top-dose-only effect, or another doubt; inactive = no such curve, though single readings can be large; an effect the other way counts as inactive or inconclusive. Some results are limits rather than exact numbers.

Chain of 3',5'-cyclic-AMP phosphodiesterase 4B (Homo sapiens) (Q07343 whole entry, looked up): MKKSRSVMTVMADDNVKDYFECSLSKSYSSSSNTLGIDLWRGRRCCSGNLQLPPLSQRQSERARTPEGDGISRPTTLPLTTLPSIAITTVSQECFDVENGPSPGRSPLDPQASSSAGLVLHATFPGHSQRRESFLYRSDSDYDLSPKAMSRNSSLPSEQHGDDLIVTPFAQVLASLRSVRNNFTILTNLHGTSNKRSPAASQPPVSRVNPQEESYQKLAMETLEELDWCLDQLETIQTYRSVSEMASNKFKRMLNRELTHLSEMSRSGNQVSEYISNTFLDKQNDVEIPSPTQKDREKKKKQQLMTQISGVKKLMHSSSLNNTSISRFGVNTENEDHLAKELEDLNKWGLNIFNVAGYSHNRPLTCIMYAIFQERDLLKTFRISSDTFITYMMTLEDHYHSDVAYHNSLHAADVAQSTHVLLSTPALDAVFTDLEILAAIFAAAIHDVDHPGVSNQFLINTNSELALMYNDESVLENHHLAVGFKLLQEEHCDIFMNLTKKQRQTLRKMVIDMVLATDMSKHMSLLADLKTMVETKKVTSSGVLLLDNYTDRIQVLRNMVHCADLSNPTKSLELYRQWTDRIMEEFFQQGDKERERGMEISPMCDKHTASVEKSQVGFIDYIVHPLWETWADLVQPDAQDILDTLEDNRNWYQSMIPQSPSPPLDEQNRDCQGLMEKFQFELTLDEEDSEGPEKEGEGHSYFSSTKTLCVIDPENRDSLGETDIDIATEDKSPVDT
Chain of Ubiquitin carboxyl-terminal hydrolase 1 (Homo sapiens) (O94782 whole entry, looked up): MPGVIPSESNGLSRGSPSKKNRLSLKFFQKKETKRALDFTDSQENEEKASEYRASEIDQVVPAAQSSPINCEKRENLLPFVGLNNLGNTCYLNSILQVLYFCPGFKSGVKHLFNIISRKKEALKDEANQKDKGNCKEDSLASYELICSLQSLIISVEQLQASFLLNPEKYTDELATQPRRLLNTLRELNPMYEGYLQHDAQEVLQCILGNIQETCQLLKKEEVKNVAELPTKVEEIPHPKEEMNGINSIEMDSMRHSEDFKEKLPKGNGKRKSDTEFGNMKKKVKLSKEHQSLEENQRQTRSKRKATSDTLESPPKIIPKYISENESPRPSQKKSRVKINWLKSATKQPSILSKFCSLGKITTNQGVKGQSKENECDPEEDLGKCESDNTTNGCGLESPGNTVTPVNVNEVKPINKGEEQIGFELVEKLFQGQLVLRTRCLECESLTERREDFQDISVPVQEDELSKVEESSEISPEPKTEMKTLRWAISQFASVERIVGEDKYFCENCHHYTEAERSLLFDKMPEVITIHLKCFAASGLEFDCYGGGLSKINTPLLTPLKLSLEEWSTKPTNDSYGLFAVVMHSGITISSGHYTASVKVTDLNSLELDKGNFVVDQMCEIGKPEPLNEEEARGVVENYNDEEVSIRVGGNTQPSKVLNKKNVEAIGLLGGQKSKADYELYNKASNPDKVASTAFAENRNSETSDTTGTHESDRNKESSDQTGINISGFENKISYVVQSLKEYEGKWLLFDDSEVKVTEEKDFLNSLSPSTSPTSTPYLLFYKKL
Chain of Glucocorticoid receptor (Homo sapiens) (P04150 whole entry, looked up, the tested form may be a part): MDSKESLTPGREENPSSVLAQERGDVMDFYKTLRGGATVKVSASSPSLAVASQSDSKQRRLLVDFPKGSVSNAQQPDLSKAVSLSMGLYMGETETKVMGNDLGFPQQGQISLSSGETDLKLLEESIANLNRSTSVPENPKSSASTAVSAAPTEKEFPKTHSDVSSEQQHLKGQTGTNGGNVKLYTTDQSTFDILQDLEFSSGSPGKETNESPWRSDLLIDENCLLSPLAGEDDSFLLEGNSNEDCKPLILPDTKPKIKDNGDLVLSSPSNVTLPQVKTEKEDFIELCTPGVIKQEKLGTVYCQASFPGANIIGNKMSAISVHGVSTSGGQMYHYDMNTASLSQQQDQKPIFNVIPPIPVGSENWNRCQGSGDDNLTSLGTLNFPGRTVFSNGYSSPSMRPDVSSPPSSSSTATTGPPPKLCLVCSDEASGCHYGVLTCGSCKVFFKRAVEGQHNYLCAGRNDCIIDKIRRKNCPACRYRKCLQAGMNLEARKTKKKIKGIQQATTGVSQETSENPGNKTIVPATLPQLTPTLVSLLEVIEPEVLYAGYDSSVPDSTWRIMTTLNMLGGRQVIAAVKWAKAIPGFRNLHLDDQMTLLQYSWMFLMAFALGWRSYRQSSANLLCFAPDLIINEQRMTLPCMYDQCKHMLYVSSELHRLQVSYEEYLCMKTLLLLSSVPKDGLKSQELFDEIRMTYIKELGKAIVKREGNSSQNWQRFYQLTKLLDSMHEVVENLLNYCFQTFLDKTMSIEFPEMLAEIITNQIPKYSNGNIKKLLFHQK
Chain of Cytochrome P450 3A4 (Homo sapiens) (P08684 whole entry, looked up): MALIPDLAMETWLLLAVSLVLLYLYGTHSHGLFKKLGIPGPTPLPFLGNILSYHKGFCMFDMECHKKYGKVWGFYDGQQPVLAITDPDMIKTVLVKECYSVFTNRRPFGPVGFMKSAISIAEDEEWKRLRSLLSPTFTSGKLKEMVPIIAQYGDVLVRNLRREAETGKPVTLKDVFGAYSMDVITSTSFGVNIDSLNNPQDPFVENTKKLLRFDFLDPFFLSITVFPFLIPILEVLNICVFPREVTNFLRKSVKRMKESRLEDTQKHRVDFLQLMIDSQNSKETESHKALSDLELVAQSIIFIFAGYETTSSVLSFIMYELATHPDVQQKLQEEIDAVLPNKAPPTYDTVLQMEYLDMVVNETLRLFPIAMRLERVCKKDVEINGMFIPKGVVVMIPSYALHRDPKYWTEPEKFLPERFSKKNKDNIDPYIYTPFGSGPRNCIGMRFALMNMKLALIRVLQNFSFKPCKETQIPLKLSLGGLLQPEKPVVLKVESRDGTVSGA

Turning to `Cc1cnc(CNc2ncncc2-c2ccccc2C#N)cn1`, the Potency was > 11.4 µM (inactive) in assay [1], 0.251 µM (active) in [3], > 46 µM (inactive) in [6] and > 46 µM (inactive) in assay [7]. Further, the values for the activity change, negative = inhibition in [2], in [4] and in assay [12] were 8.99% (inactive), -5.21% (inactive) and 8.38% (inactive), respectively. In assay [5], the activity, negative = inhibition was -4.72% (inactive). The call in assay [8], in assay [10] and in [11] was inactive. For the same compound, the Potency entry in [9], in assay [13] and in assay [14] was “inactive” in each case. In addition, the max response in [12] (setting [19]) amounted to 14%; in assay [12] (setting [20]), 24.3%.
Consider `COc1ccccc1CNc1ncncc1-c1cccc(C#N)c1`, for which the Potency in assay [1] was > 11.4 µM (inactive); in [3], 10 µM (active); in assay [6], > 46 µM (inactive); in assay [7], > 46 µM (inactive); in [16] it was 3.16 µM (active). Also, the activity change, negative = inhibition is -6.51% (inactive) in assay [2], -5.86% (inactive) in [4] and 6.39% (inactive) in assay [12]. Also, the activity, negative = inhibition in [5] was -0.225% (inactive). Besides, the compound was called inactive in assay [8], in assay [10] and in assay [11]. Also, the Potency result in assay [9], in assay [15], in [13] and in [14] was “inactive” throughout. The activation in [17] is -9.43% (inactive). For the same compound, the max response in [12] (setting [19]) is -8.3%; in assay [12] (setting [20]), 8.29%.
As to `COCCNc1nc(-c2ccccc2CN(C)C)nc2ccccc12`, the Potency in assay [1] is > 11.4 µM (inactive); in assay [3], 10 µM (active); in assay [6], > 46 µM (inactive); in [7] it was > 46 µM (inactive). The results for the activity change, negative = inhibition in assay [2], in assay [4] and in [12] were 4.08% (inactive), -0.773% (inactive) and 3.16% (inactive), respectively. The activity, negative = inhibition in assay [5] is 10% (inactive). Besides, the compound was classed as inactive in assay [8], in [10] and in assay [11]. The Potency result in assay [9], in assay [15], in assay [13] and in assay [14] was “inactive” in each case. In addition, the activation in [17] was 2.67% (inactive). Besides, the max response in assay [12] (setting [19]) came out at 2.38%; in assay [12] (setting [20]), 6.21%.
In the case of `c1cncc(-c2cncnc2-n2ccnc2)c1`, the Potency in assay [1] is > 11.4 µM (inactive); in [3], 20 µM (active); in [6], > 46 µM (inactive); in assay [7] it was > 46 µM (inactive). In addition, the activity change, negative = inhibition in assay [2] was 7.52% (inactive); in assay [4], -6.63% (inactive); in assay [12], 7.84% (inactive). The activity, negative = inhibition in assay [5] was 0.845% (inactive). Also, the call in assay [8], in assay [10] and in assay [11] was inactive. In addition, the Potency result in assay [9], in assay [15], in [13] and in assay [14] was “inactive” in each case. Further, the max response was found to be 7.56% in assay [12] (setting [19]) and 17.5% in assay [12] (setting [20]).
For `CN(C)c1ncnc2ccc(-c3ccccc3C#N)cc12`, the Potency is > 11.4 µM (inactive) in assay [1], 0.398 µM (active) in assay [3], > 46 µM (inactive) in [6] and > 46 µM (inactive) in assay [7]. Moreover, the activity change, negative = inhibition is -24% (inactive) in assay [2], 20.3% (inactive) in assay [4] and 8.38% (inactive) in assay [12]. The activity, negative = inhibition in assay [5] was 18.9% (inactive). For the same compound, the outcome in assay [8], in [10] and in [11] was inactive. Also, the Potency entry in assay [9], in [15], in assay [13] and in assay [14] was “inactive” in each case. Further, the max response was 15.4% in [12] (setting [19]) and 23.3% in [12] (setting [20]).
With `CN(C)c1ccnc(-c2ccccc2C(F)(F)F)n1`, the Potency in [1] is > 11.4 µM (inactive); in assay [3] it was 7.94 µM (active); in [6] it was > 46 µM (inactive); in [7] it was > 46 µM (inactive). In addition, the activity change, negative = inhibition was 24.2% (inactive) in [2], 6.88% (inactive) in assay [4] and 5.14% (inactive) in [12]. For the same compound, the activity, negative = inhibition in assay [5] is 1.29% (inactive). The call in assay [8], in [10] and in assay [11] was inactive. For the same compound, the Potency result in assay [9], in assay [18], in [13] and in assay [14] was “inactive” in each case. The max response in [12] (setting [19]) turned out to be 11.7%; in [12] (setting [20]) it was 18.9%.
